Data published in the supplement of paper PMC11417369.
± gives the standard deviation of the averaged measurements. Over roughly 25,000 sequences, “ln(normalized median fluorescence intensity)” has its median near 8.6; the highest 2% begin near 10. This is one part of a sample in which the highest values are shown more often than they occur.

system: PfAP2-EXP AP2 domain (GST-tagged); assay: gcPBM binding intensity (ln(normalized median fluorescence intensity)); higher = stronger DNA binding
Procedure, shortened: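 GST-fused DNA-binding domains of P. falciparum, expressed in E. coli, were applied at about 25 μg on average for 1 h to an Agilent 4 × 180k array of primer-extended double-stranded 36-bp intergenic genomic probes and negative controls. Binding intensity is the highest Masliner-normalised natural-log median intensity across replicate spots of either probe orientation, measured with Alexa488 anti-GST antibody and a 488 nm scan.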

Row | Sequence | gcPBM binding intensity (ln)
1 | CATAAAATTGTGAAGTGTACATATTTTTAAATATAA [XGTACX_site8986] | 8.63 ± 0.28
2 | TATAAAAAAAAAAAATATATATATATATAAATATAA [TGCATGCA_negctrl_site367] | 8.2 ± 0.31
3 | ATATTTTGTTATGAAACACACACATATATATATATA [CACACA_site9216] | 10.1 ± 0.16
4 | ATATTCATATATTTACGTACATACATTTATATATTT [XGTACX_site7644] | 8.85 ± 0.37
5 | TAATAAAATGTACACGCATGCAATAGAATATAAAGT [TGCATGCA_site905] | 10.3 ± 0.79
6 | ATATAAATAATATAAATACACACTAAAAAAAATATA [CACACA_site542] | 8.72 ± 0.51
7 | ATTTATGTTATTGTATGTACACAATATAATGTTATT [XGTACX_site5657] | 8.56 ± 0.32
8 | AAAGATACTTTCCTCAAACACACAAAACTATACAAC [CACACA_site1475] | 8.79 ± 0.45
9 | ATTTTATTTTCATATGAACACACATATATATATTAT [CACACA_site8741] | 9.15 ± 0.47
10 | ATATATATATAGTGCACACATATAAAATATATATAA [CACACA_site2745] | 9.9 ± 0.071
11 | TTTTTTTAATTAGTTTGTACATATTGTTATAATATA [XGTACX_site6294] | 8.56 ± 0.4
12 | TTTTTTTTTTTCGGGGGTACTAATATATTATTAATA [XGTACX_site7809] | 10.4 ± 0.34
13 | CATATTTGTTGACACACACACATATTTATATAAATA [CACACA_site7648] | 8.74 ± 0.4
14 | ATATATATATATATATGTACATATTTTATAACTGTA [XGTACX_site5395] | 10.2 ± 0.33
15 | CACAAAAATGTAATCACACATATATATATATATATA [CACACA_site5818] | 10.1 ± 0.38
16 | CAAACCCACCAACACACACACACAAAAATGATTAAA [CACACA_site2432] | 8.49 ± 0.68
17 | ACACACATATATACATGTACATATATATATATATAT [XGTACX_site451] | 10.1 ± 0.3
18 | TATAAAAGTGGACACACACACATATATATATATATA [CACACA_site4673] | 10.2 ± 0.64
19 | GTAAGAAACAGACACACACACATATATATATATATA [CACACA_site794] | 10.2 ± 0.24
20 | ATTCTAATCATATACACACCCATATATATATATATA [CACACA_site1774] | 10.3 ± 0.3
21 | AAATTCATATGAATTTGTACGGACATAAATATCTTC [XGTACX_site1838] | 8.62 ± 0.33
22 | TATATATATATATACACATGCAAAAATTTTTAATTT [TGCATGCA_site82] | 10.2 ± 0.35
23 | TATTACATTATATAAACATGCAAAACTATATATTAT [TGCATGCA_site601] | 8.63 ± 0.45

Row | Sequence | gcPBM binding intensity (ln)
24 | ACTAATAAAGGTGTAATACACACTATAAAAAGGAAT [CACACA_site1124] | 8.88 ± 0.57
25 | AGAATTATATACACAAGTACATAATGACATATATAT [XGTACX_site5617] | 8.42 ± 0.35
26 | TTGCATTGATCAAACATACACACATGGTTAATAAAA [CACACA_site2084] | 8.64 ± 0.47
27 | AGGATATGCAGACACACACACATATAGATTTATATA [CACACA_site7100] | 8.41 ± 0.48
28 | ACACATATATAAATATGTACATATATATATATACAT [XGTACX_site1595] | 8.61 ± 0.23
29 | TTTTTTTTTTTTGTCACACATATATTTGTATTTATA [CACACA_site5234] | 8.58 ± 0.38
30 | GAAATGTGATAATATACACACACGCATATATATATA [CACACA_site4332] | 9.86 ± 0.3
31 | AGGCACGTGTTATATACACACATAATCAAATAAACT [CACACA_site7852] | 8.76 ± 0.56
32 | GTAATCCACAAACACACACACATACACATATATATA [CACACA_site2728] | 8.78 ± 0.34
33 | ACAAATAAGTTTTATACACACATATAAGTAAATACA [CACACA_site4157] | 8.57 ± 0.29
34 | GCATTGATCAAACATACACACATGGTTAATAAAAAT [CACACA_site2085] | 8.72 ± 0.55
35 | TACAGACATACATACACACATACATACAGACATACA [CACACA_site1941] | 8.66 ± 0.26
36 | TATAAGCAAAAACACACACACATATATATATATATA [CACACA_site3804] | 10.3 ± 0.28
37 | AAAAAAAACGGACACACACACATACCCATACATACA [CACACA_site5574] | 8.78 ± 0.49
38 | TAAGTTTTGTTTTTTTGTACTCATTCATACTATCAT [XGTACX_site3638] | 8.87 ± 0.49
39 | TGACCTGTTCAGGTAACACACATATAAACACATACA [CACACA_site4186] | 8.8 ± 0.43
40 | AAAAAAAAAATATGTACACACATATAAAATACATAA [CACACA_site6869] | 8.56 ± 0.3
41 | AAAAAAATATAAATACGTACATATATATATATATAT [XGTACX_site432] | 10.2 ± 0.46
42 | CCACTGTATGAATGCACACATTCATAGAATTGCTAT [CACACA_site2676] | 8.79 ± 0.28
43 | TATATATATATATATTGTACATTTTTTTTTTTTTTT [XGTACX_site7891] | 10.1 ± 0.23
44 | AATATATATATTAAATGTACATTACATAATTATATA [XGTACX_site3450] | 8.54 ± 0.43
45 | ATATTAAACAAACACACACACATATATATATATATA [CACACA_site3383] | 10.2 ± 0.26
46 | GGGGAAAAAAAAAAAGGAAAAAGAAAAAAAAAAAAA [GTGCAC_negctrl_site489] | 8.38 ± 0.39

Row | Sequence | gcPBM binding intensity (ln)
47 | CATAAAATATAAAACACACACACATATATATATATA [CACACA_site223] | 10.2 ± 0.44
48 | ACATATAATATAAATTGTACATATAAATATATTATT [XGTACX_site4268] | 8.38 ± 0.32
49 | AACCATTATTTCTCTACACACATTTATGTCATTTAC [CACACA_site1499] | 8.86 ± 0.56
50 | TACAGATATTATTGCACACATATAAAATACCCCCAA [CACACA_site6014] | 9.53 ± 0.33
51 | ATAAATCTACACCGCACACAAAAACAACAAATATTA [CACACA_site5396] | 8.64 ± 0.58
52 | AATGAACAGACGAGCACACACACACCCATATATATA [CACACA_site1018] | 8.85 ± 0.35
53 | TTATAAAAAAAAAAAAAAAATATATATATATATATA [XGTACX_negctrl_site592] | 10.3 ± 0.13
54 | AAAAAAAAAAAAAAATGTACATATATATAAATATAT [XGTACX_site6768] | 8.34 ± 0.4
55 | GCATAACCTTTATATTGTACATATACCTTTATTGTT [XGTACX_site6046] | 9.16 ± 0.45
56 | TATATACGCAAACACACACACACATACACCCACATA [CACACA_site1724] | 8.59 ± 0.44
57 | ATAATAAAAAAAAATGCACACATATATATATATATA [CACACA_site8766] | 10.3 ± 0.34
58 | TTATTTTATCACACATGTACATATGTTAATTTTTTT [XGTACX_site5598] | 8.84 ± 0.33
59 | TTTTTTTTTTGATGCACACACCTGAACGAGTTAATA [CACACA_site4329] | 8.83 ± 0.37
60 | AAAAGATAATTATGCACACACACACCCCCACCCAAC [CACACA_site2570] | 10.67 ± 0.099
61 | AAAAAAAAAAAAAATACACACACATATATATATATA [CACACA_site8698] | 10.1 ± 0.26
62 | TTTAATAATATAATGTGTACTTAAAAATTTATATAT [XGTACX_site5821] | 8.29 ± 0.21
63 | TAGATACATAAACACACACACACATACATATATACA [CACACA_site9139] | 8.68 ± 0.6
64 | AAAAAAAAAATTAAATGTACATATATAATATATATA [XGTACX_site7245] | 8.62 ± 0.014
65 | AAAAAAAAATTAAAAACACACATATATATATATATA [CACACA_site1580] | 10.2 ± 0.39
66 | TGTTCATTTATTTACTTACACACTTTATATATGTGG [CACACA_site1410] | 8.79 ± 0.53
67 | ATAATAAAATAAATCACACATAATATAATGTAATAT [CACACA_site6144] | 8.44 ± 0.3
68 | TTTTTCAGAAAAGAAACACACATATAAATATTTATA [CACACA_site7170] | 8.47 ± 0.46
69 | AACCACATACATATAACACACATATACAATATATAT [CACACA_site8607] | 8.55 ± 0.45
